{"source": "the supplement of paper PMC11624193", "about": "“Coupling cellular drug-target engagement to downstream pharmacology with CeTEAM” (Nature Communications, 2024)", "note": "Unmarked numbers belong to inactive results.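 Rule for the calls: active = log2 fold change beyond 2 SD from the library mean after excluding viability outliers; inactive = within 2 SD.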"}
{"biological_target": "PARP1 L713F-nLuc biosensor (HCT116) (UniProt P09874)", "sequence (P09874 whole entry L713F, looked up)": "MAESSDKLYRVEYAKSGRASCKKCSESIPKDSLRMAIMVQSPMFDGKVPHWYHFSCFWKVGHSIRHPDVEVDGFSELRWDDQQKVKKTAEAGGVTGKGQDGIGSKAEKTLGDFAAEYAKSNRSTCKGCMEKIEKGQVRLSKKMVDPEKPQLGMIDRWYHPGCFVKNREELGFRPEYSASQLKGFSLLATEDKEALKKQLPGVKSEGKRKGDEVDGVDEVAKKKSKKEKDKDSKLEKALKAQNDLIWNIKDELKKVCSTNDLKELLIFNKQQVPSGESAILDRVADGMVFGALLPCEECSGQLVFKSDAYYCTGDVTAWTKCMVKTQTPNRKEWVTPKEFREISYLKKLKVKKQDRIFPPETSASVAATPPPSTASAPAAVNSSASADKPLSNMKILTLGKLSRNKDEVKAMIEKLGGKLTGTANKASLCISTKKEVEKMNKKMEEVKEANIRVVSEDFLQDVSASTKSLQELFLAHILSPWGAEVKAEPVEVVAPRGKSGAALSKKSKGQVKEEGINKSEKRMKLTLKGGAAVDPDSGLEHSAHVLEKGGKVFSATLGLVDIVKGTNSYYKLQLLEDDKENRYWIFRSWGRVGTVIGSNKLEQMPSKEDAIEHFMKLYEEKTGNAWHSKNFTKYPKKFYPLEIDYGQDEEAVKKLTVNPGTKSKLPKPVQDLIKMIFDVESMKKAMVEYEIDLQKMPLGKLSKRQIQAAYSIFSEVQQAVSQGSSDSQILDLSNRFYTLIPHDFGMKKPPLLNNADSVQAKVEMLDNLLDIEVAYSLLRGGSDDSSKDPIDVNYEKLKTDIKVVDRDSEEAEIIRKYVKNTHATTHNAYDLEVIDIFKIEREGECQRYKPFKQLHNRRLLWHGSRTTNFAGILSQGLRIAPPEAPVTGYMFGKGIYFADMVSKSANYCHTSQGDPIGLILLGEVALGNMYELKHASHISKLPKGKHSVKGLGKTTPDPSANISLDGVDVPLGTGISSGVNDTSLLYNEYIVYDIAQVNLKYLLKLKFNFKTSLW", "test": "PARP1 L713F-nLuc/akaLuc ratio relative to DMSO control (biosensor stabilization) (fold change); higher = more PARP1 biosensor stabilization (target engagement / stabilizer), active = hit call of the paper", "settings": "stock concentration (mM; final µM = stock mM x 1): 10; 24 h"}
{"compound": "CCN(CCCOc1ccc2c(Nc3cc(CC(=O)Nc4cccc(F)c4)[nH]n3)ncnc2c1)CCOP(=O)(O)O", "note": "[Barasertib]", "PARP1 L713F-nLuc/akaLuc ratio": 1.15}
{"compound": "C[C@@H]1CCN(C(=O)CC#N)C[C@@H]1N(C)c1ncnc2[nH]ccc12", "PARP1 L713F-nLuc/akaLuc ratio": 0.783}
{"compound": "CCCCCC1CC1CC1CC1CCCCCCCC(=O)OC", "note": "(stereo not given)", "PARP1 L713F-nLuc/akaLuc ratio": 1}
{"compound": "COc1ccc2[nH]cc(/C=C3\\C(=O)Nc4ccc(NC(=O)CCN5CCCCC5)cc43)c2c1", "PARP1 L713F-nLuc/akaLuc ratio": 0.931}
{"compound": "O=C(O)CC[C@H]1CC[C@@](c2cc(F)ccc2F)(S(=O)(=O)c2ccc(Cl)cc2)CC1", "PARP1 L713F-nLuc/akaLuc ratio": 0.688}
